# Reference: PubChem BioAssay AID2253 (Southern Research Specialized Biocontainment Screening …, 2010)
# Out of some 2,200 compounds screened, about 1,300 (59%) were called active. The set was probably picked from earlier hits. Only a sample is shown. Entries with a potency or affinity are not part of this list. Values without a mark were called inactive. No rule for the calls is given here.
# Test: THP-1 cell cytotoxicity, dose response, cytotoxicity control for Salmonella PhoP regulon inhibitors, S. typhimurium screen hits (AID 2253)
# Conditions: THP-1 viability, CellTiter-Glo luminescence, 72 h; series mostly up to 50 µM; viability: at the top concentration
row,SMILES,viability [%]
1,S=c1nc(C2CCCCC2)[nH][nH]1,96.5
2,Cc1cc(C)n2c(SCC(=O)NCc3ccco3)nnc2n1,110
3,COc1ccc(C(=O)C(CO)Oc2ccccc2OC)cc1OC (stereo not given),88.4
4,CCS(=O)(=O)Nc1cc(C(=O)OC)ccc1C(=O)OC,94.7
5,CCCCOC(=O)CSc1nc2c(c(=O)[nH]c(=O)n2C)n1C/C=C(\C)Cl,95
6,Cc1ccc(NC(=O)c2ccccc2)s1,95.6
7,Brc1cccc(CNCc2cccs2)c1,101
8,Cc1cc(C(=O)NCc2cccs2)cs1,88.3
9,CCN(CC)Cc1c[nH]c2c(C(=O)OC)cccc12,85.1
10,COCCn1c(-c2ccccc2F)n[nH]c1=S,105
11,O=C(CCN1CCCCC1)NCC1OCCc2ccccc21 (stereo not given),98.8
12,CN1CCCC(OC(=O)c2ccc3c(c2)OCCO3)C1 (stereo not given),88.2
13,O=C(CCNS(=O)(=O)c1cccc2nsnc12)Nc1ccc2c(c1)OCCO2,96.2
14,S=c1[nH]nc(Cc2cccc3ccccc23)o1,104
15,c1coc(CNc2c3c(nc4ncnn24)CCCC3)c1,95.3
16,CCOc1ccc(CCNC(=O)c2cc3sc(Cl)cc3n2C)cc1OCC,82.6
17,CCOc1ccc(/C=N/O)cc1,93
18,CCN1CCN(C(=O)c2ccc(COc3ccc(Cl)cc3)o2)CC1,90
19,Cc1nc(N)sc1Cc1ccc2c(c1)OCO2,81.2
20,CCSc1cc(N2CCCC2)nc(-c2cccc(C)c2)n1,92.8

row,SMILES,viability [%]
1,O=C(CN1C(=O)c2ccccc2C1=O)N1CCN(c2ccccn2)CC1,93.9
2,CCN(Cc1ccccc1)C(=O)CN1C(=S)NC(C)(C)CC1C (stereo not given),105
3,Cc1cccc(NC(=O)c2cc(N3C(=O)CCC3=O)ccc2Cl)n1,92.3
4,CN1CCN(S(=O)(=O)c2ccc(-c3ccccc3)cc2)CC1,89.2
5,CC1CCN(S(=O)(=O)c2cccc(C(=O)N(C)C3CCS(=O)(=O)C3)c2)CC1 (stereo not given),92
6,COCCCNc1ccnc2c(Cl)cccc12,85.6
7,CC(C)c1ccc(NC(=O)Nc2cc3sccc3n2C)cc1,89.7
8,COc1ccc(Cl)cc1C(=O)Nc1ccc(NC(=O)c2ccco2)cc1,93.1
9,CSc1cccc(NC(=O)c2ccco2)c1,91.9
10,CCC(C)C(NC(=O)OCc1ccccc1)C(=O)OCN1C(=O)c2ccccc2C1=O (stereo not given),102
11,COC(=O)CCC(=O)Nc1ccc(OC)cc1,101
12,COc1ccc(C(=O)Nc2cc(C)ccc2NC(=O)COc2ccccc2)cc1,81.1
13,Cc1sc(NC(=O)c2ccco2)c(CN2CCN(c3ccc(F)cc3)CC2)c1C,89.5
14,CCOC(=O)c1c(C)[nH]c(C)c1C(=O)CSc1ncccn1,81.8
15,COc1cc(OC)cc(C(=O)N[C@H](C(=O)OCC(=O)Nc2ccc(C(N)=O)cc2)C(C)C)c1,89.5
16,Cc1ccc(-c2nnc(SCC(=O)N3CCCc4ccccc43)n2N)cc1,82.7
17,COC(=O)c1sccc1NC(=O)C1C2C=CC(O2)C1C(=O)O (stereo not given),90.1
18,CN(C)c1nc(N)nc(Cn2ccnc2)n1,92.4
19,O=C(Cc1cccs1)N(c1ccccc1)C1C=CS(=O)(=O)C1 (stereo not given),89.7
20,CC(=O)N(Cc1ccc(Cl)cc1)c1cnccn1,96.4

row,SMILES,viability [%]
1,CC1(C)CC(=O)C=C(Nc2ccccc2NC(=O)c2cnccn2)C1,101
2,CCn1cc(C(=O)NCCO)c(=O)c2cc(F)c(N3CCN(C)CC3)cc21,85.3
3,COc1ccc(N2C(=O)C3CCCN3C2c2cccc(C)c2)cc1Cl (stereo not given),92.3
4,CSc1nnc2c3c4c(sc3nc(-n3nc(C)cc3C)n12)COC(C)(C)C4,91.8
5,Cc1ccc(C(=O)CSc2ncnc3sc4c(c23)CCCC4)cc1,95.6
6,O=C(Nn1c(O)c(C=C2N=c3ccccc3=N2)sc1=S)c1ccc(Cl)cc1,93
7,COc1ccc(Br)cc1C(=O)NCc1cccnc1,94
8,Cc1ccc(C)c(C(=O)NCc2ccncc2)c1,84
9,Cc1ccc(NC(=S)NCc2cccnc2)cc1,91.9
10,S=C(Nc1ccc(Cl)c(Cl)c1)N1CCOCC1,85.7
11,S=C(NCc1cccnc1)Nc1cccc(Cl)c1,97.7
12,Cc1cc(=O)oc(C)c1C(=O)NCc1cccnc1,105
13,C=CCSc1nnc(-c2ccc(Cl)cc2Cl)o1,80.3
14,CNC(=S)N1CCN(c2c(F)cc3c(=O)c(C(=O)O)cn(C4CC4)c3c2OC)CC1C (stereo not given),91.2
15,COc1c(N2CCNC(C)C2)c(F)cc2c(=O)c(C(=O)O)cn(C3CC3)c12 (stereo not given),93.2
16,COc1c(N2CCN(C(=S)NC3CC4CCC3C4)C(C)C2)c(F)cc2c(=O)c(C(=O)O)cn(C3CC3)c12 (stereo not given),102
17,COc1c(N2CCN(C(=S)Nc3ccc(F)cc3)C(C)C2)c(F)cc2c(=O)c(C(=O)O)cn(C3CC3)c12 (stereo not given),98.2
18,CC(=O)Nc1c(C#N)c(C(C)(C)C)cn1C,94.6
19,COc1ccc(N(CC(=O)Nc2ccccc2SC)S(C)(=O)=O)cc1OC,88.8
20,COc1ccc(S(=O)(=O)N2Cc3ccccc3CC2C(=O)N2CCOCC2)cc1OC (stereo not given),87.6
